This is an account of results in PubChem BioAssay (NCATS).

Inconclusive results are not listed. A number with no mark means an inactive call. The source made the active and inactive calls. Unless noted, the call rests on the fitted dose curve; in most records, active means well fitted curve in the direction sought with a large enough effect; inconclusive means small, poorly fitted or top-dose-only effect, or another doubt; inactive means no such curve, though single readings can be large; an effect the other way counts as inactive or inconclusive.

The nature of assay [1]: P-glycoprotein substrates identified in KB-8-5-11 adenocarcinoma cell line, qHTS therapeutic library screen (AID 1346987). Further: nearly all actives have a fitted effect of over 65% in size. Further: potency means the concentration at half of the fitted maximal effect. On activity change, negative = cytotoxicity: on the % scale 0 is the no-effect control and ±100 the full control effect. The essentials: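 Compounds are pinned in dose-response onto KB-8-5-11 cells (500 cells/well, colchicine-free medium) and left 72 h at 37 degree C. CellTiter-Glo luminescence then yields AC50 values.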
The subject of assay [2] is Zika virus NS2B-NS3 protease (unlinked complex). Nature of the assay: Primary screen GU Rhodamine qHTS for Zika virus inhibitors: Unlinked NS2B-NS3 protease assay (AID 1347159). Further: nearly all actives have a fitted effect of over 60% in size. Further: potency means the concentration at half of the fitted maximal effect. On activity change, negative = inhibition: on the % scale 0 is the no-effect control and ±100 the full control effect. A digest of the protocol:
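Buffer 10 mM Tris-HCl pH 8.0, 0.01% Tween 20. Unlinked protease 25 nM; compound preincubation 15 min, RT, protected from light. Substrate Rhod110, 1.5 microM; ~15% conversion in 15 min.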
In general terms: In qHTS, concentration-response curves come from the screen itself.

For assay [3], the target named is Cytochrome P450 2D6 (Homo sapiens) (UniProt P10635). Nature of the assay: Cytochrome P450 family 2 subfamily D member 6 (CYP2D6) small molecule antagonists: luciferase biochemical (cell-free) qHTS assay (AID 1645840; active means well fitted curve in the direction sought with a large enough effect in the repeat runs; an effect the other way counts as inactive or inconclusive; further: on the % scale 0 is the no-effect control and ±100 the full control effect; nearly all actives have a fitted effect of over 55% in size). A digest of the protocol:
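P450-Glo CYP2D6 system: proluciferin substrate converted by enzyme to luciferin, read by luminescence proportional to activity. Enzyme-substrate mix with compound 10 min at room temperature, then NADPH regeneration 1 h before detection reagent.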

Assay [4] addresses Cytochrome P450 2C9 (Homo sapiens) (UniProt P11712). Nature of the assay: Cytochrome P450 family 2 subfamily C member 9 (CYP2C9) small molecule antagonists: luciferase biochemical (cell-free) qHTS assay (AID 1645842; active means well fitted curve in the direction sought with a large enough effect in the repeat runs; an effect the other way counts as inactive or inconclusive; further: on the % scale 0 is the no-effect control and ±100 the full control effect; nearly all actives have a fitted effect of over 55% in size). A digest of the protocol: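 P450-Glo CYP2C9 system: proluciferin substrate with enzyme in mix containing 0.4% BSA, 10 min at room temperature, then NADPH regeneration solution added and incubated 1 h at 37C. Detection reagent stopped reaction; luminescence read after 20 min as RLU.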

Assay [5] in a line: Primary qHTS for inhibitors of nuclear receptor binding SET domain protein 2 (NSD2) in an RCH-ACV wild type WT cells (2C) (AID 1645877). Further: nearly all actives have a fitted effect of over 70% in size. Further: potency means the concentration at half of the fitted maximal effect.
A short description of assay [6]: Primary fluorescence-based thiol-reactive (MSTI) qHTS assay for identification of artifact compounds. (AID 1845221).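 Further: thiol-reactive compounds lower the probe fluorescence signal; nearly all actives have a fitted effect of over 65% in size.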 A digest of the protocol:
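A multi-concentration qHTS design tested compounds against 4 uM MSTI, pH 7.4 phosphate-buffered saline. Plates were protected from light for 1 h at room temperature before imaging fluorescence.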

Assay [7] can be described thus: Primary redox qHTS assay for identification of artifact compounds. (AID 1845223).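 Further: 0% = DMSO and 100% = reference compound.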 The essentials: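 Redox-cycling detection via DTT (250 uM final) oxidation coupled to Amplex Red (25 uM)/HRP (250 mU/mL) in HBSS. 15 min preincubation plus 30 min after DTT, room temperature. Ex/Em 525/598 nm; 4-parameter Hill fit against DMSO and 10 uM DA3003.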
For the next assay, the system named is KB-3-1. Nature of the assay: Cytotoxic Profiling of Annotated Libraries Using Quantitative High-Throughput Screening (AID 1296008). Further: nearly all actives have a fitted effect of over 60% in size. Further: potency means the concentration at half of the fitted maximal effect. On max response: on the % scale 0 is the no-effect control and ±100 the full control effect. The settings on record: Five cell lines viability, CellTiter-Glo ATP luminescence, 48-72 h; max response: hits give low values. The essentials:
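Compounds were pin-transferred onto cells and incubated 48 or 72 hr at 37 degree Celsius, 95% humidity. CellTiter-Glo was added, plates sat 10 min at room temperature, then ATP-coupled luminescence was imaged as the viability read-out.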
A general note: ATP-based viability assays read luminescence as a measure of living cells.

For a further assay, the system named is CAOV3. Nature of the assay: Primary qHTS to identify gynecologic anti-cancer compounds using libraries of approved drugs and bioactive compounds (AID 1345084). Further: nearly all actives have a fitted effect of over 55% in size. Further: potency means the concentration at half of the fitted maximal effect. On activity change, negative = cytotoxicity: on the % scale 0 is the no-effect control and ±100 the full control effect. Conditions: Gynecologic cancer cell panel viability, ATPlite luminescence, 48 h; series mostly up to 57.5 µM. A digest of the protocol: (§1)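 ATP-based viability (ATPlite), 1,000 cells/well, 16 h pre-incubation, 48 h compound at 37 C, 5% CO2, 15 min RT before read.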

The subject of another assay is SKOV3. Described as above. Conditions: Gynecologic cancer cell panel viability, ATPlite luminescence, 48 h; series mostly up to 57.5 µM. A digest of the protocol: as §1
In a further assay the test system is HeLa. Described as above. The settings on record: Gynecologic cancer cell panel viability, ATPlite luminescence, 48 h; series mostly up to 57.5 µM. A digest of the protocol:
as §1

Assay [8] is described as follows: P-glycoprotein substrates identified in KB-3-1 adenocarcinoma cell line, qHTS therapeutic library screen (AID 1346986). Further: nearly all actives have a fitted effect of over 60% in size. A digest of the protocol: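 72 h cell-killing screen, 500 cells/well, CellTiter-Glo luminescence. Paired lines KB-3-1/KB-8-5-11; P-gp dependence checked by tariquidar co-treatment and HEK-293 MDR-19 versus empty-vector cells.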
Another assay relates to HACAT. Nature of the assay: qHTS assay to identify novel small-molecules to repurpose for Merkel cell carcinoma treatment (AID 1296009). Further: nearly all actives have a fitted effect of over 60% in size. The settings on record: MCC and control cell lines, CellTiter-Glo viability, 72 h; at 44.8 µM (top of the series) unless noted. A digest of the protocol:
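Viability readout: ATP luminescence (CellTiter-Glo) after 72 hr drug exposure at 37 degree celsius. Dose-response format was 8 points for NPC and 11 points for MIPE; data normalized to in-plate controls.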

Sequence of Cytochrome P450 2D6 (Homo sapiens) (P10635 whole entry, looked up): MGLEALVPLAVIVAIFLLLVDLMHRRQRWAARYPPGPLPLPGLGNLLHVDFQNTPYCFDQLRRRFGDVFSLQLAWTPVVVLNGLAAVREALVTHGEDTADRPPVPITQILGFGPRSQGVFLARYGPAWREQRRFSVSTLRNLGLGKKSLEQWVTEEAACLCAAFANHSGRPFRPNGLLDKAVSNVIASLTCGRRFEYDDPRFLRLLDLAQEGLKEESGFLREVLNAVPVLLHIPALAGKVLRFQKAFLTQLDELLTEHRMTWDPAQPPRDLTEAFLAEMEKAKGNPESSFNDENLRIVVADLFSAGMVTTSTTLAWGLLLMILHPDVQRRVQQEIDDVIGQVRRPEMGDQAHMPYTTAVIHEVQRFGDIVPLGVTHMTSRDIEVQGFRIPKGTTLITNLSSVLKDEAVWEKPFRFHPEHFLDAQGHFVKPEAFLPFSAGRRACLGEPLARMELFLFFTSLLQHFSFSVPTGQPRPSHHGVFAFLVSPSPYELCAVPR
Sequence of Cytochrome P450 2C9 (Homo sapiens) (P11712 whole entry, looked up): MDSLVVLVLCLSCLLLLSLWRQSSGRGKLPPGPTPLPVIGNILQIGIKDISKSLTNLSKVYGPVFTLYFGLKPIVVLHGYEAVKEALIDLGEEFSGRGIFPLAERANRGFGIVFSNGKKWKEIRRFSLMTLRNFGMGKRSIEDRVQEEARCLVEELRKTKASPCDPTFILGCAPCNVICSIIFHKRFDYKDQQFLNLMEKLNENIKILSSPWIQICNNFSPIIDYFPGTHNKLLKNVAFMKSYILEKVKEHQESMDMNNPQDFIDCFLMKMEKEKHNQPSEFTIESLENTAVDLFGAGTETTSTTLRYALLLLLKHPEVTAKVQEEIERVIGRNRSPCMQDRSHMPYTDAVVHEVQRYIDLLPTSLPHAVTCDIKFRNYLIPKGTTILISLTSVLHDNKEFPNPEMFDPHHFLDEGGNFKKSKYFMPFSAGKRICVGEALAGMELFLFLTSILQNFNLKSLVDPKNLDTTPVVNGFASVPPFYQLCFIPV

As to `COc1ccsc1CNCC[C@@]1(c2ccccn2)CCOC2(CCCC2)C1`, the Potency entry in assay [1], in assay [2], in assay [3], in assay [4], in assay [5] and in assay [6] was “inactive” each time. Moreover, the Potency entry (in assay [7]; in the assay with CAOV3; in the assay on SKOV3) was “inactive” throughout. Also, the max response in the assay with KB-3-1 was 9.07%.
As to `C[C@H](CCC(=O)O)C[C@H](C)C[C@H](C)C(=O)/C=C(\O)[C@H](C)C[C@H](C)C/C=C/[C@@H](C)[C@@H](O)[C@@H](C)[C@@H](O)C[C@@H]1CC[C@@](C)([C@H]2CC[C@@](C)([C@@H](C)O)O2)O1`, the Potency in [5] is 4470 nM (active); in the assay on KB-3-1, 8930 nM (active). For the same molecule, the Potency entry (in [6]; in assay [7]; in the assay with CAOV3; with HeLa) was “inactive” in each case.
Consider `CC1=C[C@H]2O[C@@H]3C[C@H]4OC(=O)/C=C/C=C/C(=O)OCC/C(C)=C/C(=O)OC[C@@]2(CC1)[C@]4(C)[C@]31CO1`, for which the Potency result in [2] and in [7] was “inactive” throughout. The Potency was 20 nM (active) in the assay on KB-3-1, 89.1 nM (active) in the assay with HeLa and 70.8 nM (active) with SKOV3.
For `C[C@]12CC[C@H]3[C@@H](CCC4=C/C(=N/OCC(=O)O)CC[C@@]43C)[C@@H]1CC[C@@H]2O`, the Potency entry (in assay [8]; in [2]; in [5]; in assay [6]; in assay [7]; in the assay on CAOV3) was “inactive” each time. For the same molecule, the Potency result in the assay with SKOV3 is “inactive”. In the assay with KB-3-1, the call was inactive.
On to `CC1=C[C@H]2O[C@@H]3[C@H](O)[C@@H](O)[C@](C)([C@@]2(CO)C[C@@H]1O)[C@]31CO1`, for which the Potency was 2060 nM (active) in [1]; 515 nM (active) in assay [5]; 1460 nM (active) in the assay with KB-3-1; 11.2 µM (active) with CAOV3; 12600 nM (active) with HeLa. Further, the Potency result in assay [2], in [6] and in [7] was “inactive” throughout.
As for `CC[C@H](C)[C@H](NC(=O)[C@H]1CCCCN1C)C(=O)N(COC(=O)CC(C)C)[C@H](C[C@@H](OC(C)=O)c1nc(C(=O)N[C@@H](Cc2ccc(O)cc2)C[C@H](C)C(=O)O)cs1)C(C)C`, the Potency in [1] is 1.9 nM (active); in [5], 0.3 nM (active); in the assay with KB-3-1, 0.8 nM (active). In addition, the activity change, negative = inhibition in assay [2] was 9.2% [at 2.28 µM]. In assay [6], the activity change, negative = thiol reactive is 28.3% [at 1.02 µM]. Besides, in assay [7], the redox activity (% of DA3003) is -0.209% [at 1.02 µM]. Also, the activity change, negative = cytotoxicity with CAOV3 is -2.04% [at 1.28 µM].
In the case of `CC[C@H]1C[C@@H]2CC[C@@H](O2)[C@@H](C)C(=O)O[C@H](CC)C[C@H]2CC[C@H](O2)[C@H](C)C(=O)O[C@@H](C)C[C@@H]2CC[C@@H](O2)[C@@H](C)C(=O)O[C@H](CC)C[C@H]2CC[C@H](O2)[C@H](C)C(=O)O1`, the Potency in [1] is 968 nM (active); in assay [5], 13.6 nM (active); in the assay with KB-3-1, 15.3 nM (active); with CAOV3 it was 0.398 µM (active); in the assay on SKOV3, 251 nM (active). Besides, the Potency result in [7] was “inactive”.
In the case of `COC1CC(O[C@H]2CC[C@]3(C)C4CC[C@]5(C)[C@@H](C6=CC(=O)OC6)[C@@H](OC(C)=O)C[C@]5(O)C4CC[C@@H]3C2)OC(C)C1O` (stereo partly specified), the Potency was 563 nM (active) in [1]; 448 nM (active) in assay [5]; 563 nM (active) in the assay with KB-3-1; 1.26 µM (active) in the assay on CAOV3; 891 nM (active) in the assay with HeLa; 794 nM (active) with SKOV3. The Potency entry in [2] and in [6] was “inactive” each time.
For `CO[C@H]1[C@H](O)[C@H](O[C@H]2CC[C@]3(C=O)C4CC[C@]5(C)[C@H](C6=CC(=O)OC6)CC[C@]5(O)C4CC[C@@H]3C2)O[C@@H](C)[C@@H]1O` (stereo partly specified), the Potency result in assay [2] was “inactive”. Moreover, the Potency in assay [5] was 44.7 nM (active); in the assay on KB-3-1, 39.9 nM (active); in the assay on CAOV3 it was 0.1 µM (active); in the assay with HeLa, 126 nM (active).
Take `C[C@@H]1[C@H](O)[C@@H](C)/C=C/C=C/CC/C=C/C=C/C=C/C=C/[C@H](O[C@H]2O[C@@H](C)[C@H](O)[C@@H](N)[C@H]2O)C[C@@H]2O[C@](O)(C[C@@H](O)[C@H](O)CC[C@@H](O)C[C@@H](O)C[C@@H](O)CC(=O)O[C@H]1C)C[C@H](O)[C@H]2C(=O)O`: the Potency entry (in assay [8]; in assay [1]; in [6]; in the assay on CAOV3; in the assay with HeLa) was “inactive” in each case. Further, in assay [2], the Potency was 8.91 µM (active). Also, in the assay on KB-3-1, the molecule was called inactive. Further, the outcome in the assay on HACAT is “inactive [at 17.4 µM]”.
